# PubChem BioAssay
# Active and inactive are the calls of the source.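 How the source made its calls: active means normalized viability below 100% at a tested concentration; inactive means the rest.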
# Assay: survival rescue of mitochondrial mutant cells in low glucose, primary screen, MELAS cybrids, Rieske KO mouse fibroblasts, CellTiter-Glo (AID 1508586);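 further: z relative to plate mean and SD of compound and empty wells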
# Conditions: Rieske KO mouse fibroblast survival, CellTiter-Glo 72 h
row,Structure (SMILES),z-score
1,CS(=O)(=O)CCNCc1coc(-c2ccc3ncnc(Nc4ccc(OCc5ccccc5)cc4)c3c2)c1,-0.493
2,CCN1CCN(C(=O)c2cc(-c3cc(C)cs3)cc(S(=O)(=O)N3CCOCC3)c2)CC1,-0.432
3,NC(=O)Cc1ccccc1Oc1nccc(-c2c(-c3ccc(F)cc3)ncn2C2CCNCC2)n1,-0.373
4,O=C(Nc1ccc(Oc2ccc3nc(NC(=O)c4ccco4)[nH]c3c2)cc1)Nc1cc(C(F)(F)F)ccc1F,6.9
5,CC(C)NS(=O)(=O)c1cc(NC2CCCCC2)cc(C(=O)NC2Cc3ccccc3C2)c1,-0.431

# Assay: ovarian cancer cell viability with rucaparib, profiling panel, oncology-focused library, rucaparib conditional (AID 1508598)
# Conditions: patient-derived ovarian cancer cells, CellTiter-Glo viability, 144 h; at 0.000305 µM; OCI-C5x cells; with rucaparib 10 µM; stronger effect = lower value; 100% = cells with rucaparib alone
row,Structure (SMILES),viability
1,O=c1[nH]c(=O)n([C@@H]2C[C@H](O)[C@@H](CO)O2)cc1F,115% (inactive)
2,COc1cccc2c1C(=O)c1c(O)c3c(c(O)c1C2=O)C[C@@](O)(C(C)=O)C[C@H]3O[C@H]1C[C@H](N)[C@H](O)[C@H](C)O1,118% (inactive)
3,C[C@]12CC[C@H]3c4ccc(O)cc4CC[C@H]3[C@@H]1CC[C@H]2O,95.7% (active)
4,CC1=C(/C=C/C(C)=C\C=C\C(C)=C/C(=O)O)C(C)(C)CCC1,112% (inactive)
5,CC(C)CC(CC(=O)NO)C(=O)N[C@@H](Cc1ccc2ccccc2c1)C(=O)N[C@@H](C)C(=O)NCCN (stereo partly drawn),123% (inactive)
6,COc1cccc2c1C(=O)c1c(O)c3c(c(O)c1C2=O)C[C@@](O)(C(=O)CO)C[C@H]3O[C@H]1C[C@H](N)[C@@H](O)[C@H](C)O1,101% (inactive)
7,COc1ccc(C2=N[C@H](c3ccc(Cl)cc3)[C@@H](c3ccc(Cl)cc3)N2C(=O)N2CCNC(=O)C2)c(OC(C)C)c1,112% (inactive)
8,CO[C@H]1C[C@H]2CC[C@@H](C)[C@@](O)(O2)C(=O)C(=O)N2CCCC[C@H]2C(=O)O[C@H]([C@H](C)C[C@@H]2CC[C@H](OC(=O)C(C)(CO)CO)[C@H](OC)C2)CC(=O)[C@H](C)/C=C(\C)[C@@H](O)[C@@H](OC)C(=O)[C@H](C)C[C@H](C)/C=C/C=C/C=C/1C,93.5% (active)
9,O=C(O)c1cc(I)ccc1NC(=O)[C@H](Cc1ccccc1)NCc1ccccc1,126% (inactive)
10,Nc1ncn([C@@H]2O[C@H](CO)[C@@H](O)[C@@H]2O)c(=O)n1,104% (inactive)
11,CO[C@H]1C[C@@H]2CC[C@@H](C)[C@@](O)(O2)C(=O)C(=O)N2CCCC[C@H]2C(=O)O[C@H]([C@H](C)C[C@@H]2CC[C@@H](O)[C@H](OC)C2)CC(=O)[C@H](C)/C=C(\C)[C@@H](O)[C@H](OC)C(=O)[C@H](C)C[C@H](C)/C=C/C=C/C=C/1C,117% (inactive)
12,CC(=O)OCC(=O)[C@]1(O)[C@H](C)C[C@H]2[C@@H]3CCC4=CC(=O)C=C[C@]4(C)[C@]3(F)[C@H](O)C[C@@]21C,119% (inactive)
13,CC[C@]1(O)C[C@@H]2CN(CCc3c([nH]c4ccccc34)[C@@](C(=O)OC)(c3cc4c(cc3OC)N(C=O)[C@H]3[C@@](O)(C(=O)OC)[C@H](OC(C)=O)[C@]5(CC)C=CCN6CC[C@@]43[C@@H]65)C2)C1,113% (inactive)
14,C[C@@]12CC[C@H]3c4ccc(O)cc4C[C@@H](CCCCCCCCCS(=O)CCCC(F)(F)C(F)(F)F)[C@H]3[C@@H]1CC[C@@H]2O (stereo partly drawn),127% (inactive)
15,CC(=O)O[C@@]1(C(C)=O)CC[C@H]2[C@@H]3C[C@H](C)C4=CC(=O)CC[C@]4(C)[C@@H]3CC[C@@]21C,108% (inactive)
16,CC(=O)O[C@]12CO[C@@H]1C[C@H](O)[C@]1(C)C(=O)[C@H](O)C3=C(C)[C@H](OC(=O)[C@H](O)[C@@H](NC(=O)OC(C)(C)C)c4ccccc4)C[C@](O)([C@H](OC(=O)c4ccccc4)C21)C3(C)C (stereo partly drawn),118% (inactive)
17,CCC1=CC2CN(C1)Cc1c([nH]c3ccccc13)[C@@](C(=O)OC)(c1cc3c(cc1OC)N(C)[C@H]1[C@@](O)(C(=O)OC)[C@H](OC(C)=O)[C@]4(CC)C=CCN5CC[C@@]31[C@H]54)C2 (stereo partly drawn),110% (inactive)
18,CC(=O)O[C@H]1C(=O)[C@@]2(C)C([C@H](OC(=O)c3ccccc3)[C@]3(O)C[C@H](OC(=O)[C@H](O)[C@@H](NC(=O)c4ccccc4)c4ccccc4)C(C)=C1C3(C)C)[C@]1(OC(C)=O)CO[C@@H]1C[C@H]2O (stereo partly drawn),112% (inactive)
